Assay results published in PubChem BioAssay (Tox21).
Inconclusive results are not listed. Activity calls are given as the source filed them. Unless noted, calls come from the whole dose curve; as a rule, active = well fitted curve in the direction sought with a large enough effect in the repeat runs; inconclusive = weak or mixed curves; inactive = no such curve, though single readings can be large; an effect the other way counts as inactive or inconclusive.

How the values were obtained:
[1] = biological target: Thyrotropin receptor (Homo sapiens) (UniProt P16473); assay: qHTS assay to identify small molecule agonists of the thyroid stimulating hormone receptor (TSHR) signaling pathway (AID 1224843; calls by dose curve; note: nearly all actives have a fitted effect of over 45% in size)
Summary of the method: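 Steps: seed 800 TSHR-HEK293 cells per well; add test compound and hold 30 min at ambient temperature; dispense cAMP-d2 then anti-cAMP cryptate; incubate 1 h at ambient; measure fluorescence intensity.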

[2] = qHTS assay to identify small molecule agonists of the hypoxia (HIF-1) signaling pathway - cell viability counter screen (AID 1224844; calls by dose curve; note: nearly all actives have a fitted effect of over 50% in size)
Summary of the method: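 Luminescent ATP content (CellTiter-Glo, 30 min, room temperature) served as the viability measure in HRE-bla ME-180 cells exposed to compounds for 17 hrs in low-serum medium (0.5% dialyzed FBS).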

[3] = qHTS assay to identify small molecule agonists of H2AX (AID 1224845; active = well fitted activation curve with a large enough effect in the signal ratio in the repeat runs, not every such curve was filed as active; the % refers to the signal ratio)
Summary of the method: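 Wild-type CHO-K1 cells, plated overnight, exposed 3hr at 37C to 15 concentrations (0.76% DMSO final). Lysed, then HTRF anti-pH2AX (S139) cryptate and anti-H2AX-d2 antibodies, 24 hr room temperature; 665/620 nm emission read.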

[4] = qHTS assay to identify small molecule agonists of the hypoxia (HIF-1) signaling pathway (AID 1224846; active = well fitted activation curve with a large enough effect in the signal ratio in the repeat runs, not every such curve was filed as active; the % refers to the signal ratio)
Summary of the method: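 Measured by blue/green FRET after loading CCF4-AM: beta-lactamase expressed from a hypoxia response element in ME-180 cells. Test agents were delivered in DMSO and left 17 hrs; cells had been plated 5 hrs earlier in low-serum (0.5% dialyzed FBS) medium.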

[5] = qHTS assay to identify small molecule agonists of H2AX - cell viability counter screen (AID 1224847; calls by dose curve; note: top concentration of the series differs between compounds; nearly all actives have a fitted effect of over 30% in size)
Summary of the method: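 For this counter screen, overnight-attached CHO-K1 cells received test compounds (15 concentrations, 0.76% DMSO final); 3 hr later at 37C, CellTiter-Glo reagent was added and luminescence recorded after 30 min at room temperature.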

[6] = qHTS RealTime-Glo MT Cell Viability Assay in HepG2 cells - 24 hour (AID 1224867); note: nearly all actives have a fitted effect of over 50% in size
Summary of the method: (§1)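 HepG2 suspension premixed with RealTime-Glo reagents is plated at 600 cells per well and left 5 h at 37 C/5% CO2. Compounds in DMSO then go in, and bioluminescence reflecting viable cell number is recorded over 40 h.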

[7] = qHTS RealTime-Glo MT Cell Viability Assay in HEK293 cells - 32 hour (AID 1224868); note: top concentration of the series differs between compounds; nearly all actives have a fitted effect of over 50% in size
Summary of the method: (§2)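 Reads taken at 0, 8, 16, 24, 32 and 40 h from the same wells. HEK293 cells (600/well) carried RealTime-Glo reagents from seeding, with compound added after a 5 h settle at 37 C.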

[8] = qHTS RealTime-Glo MT Cell Viability Assay in HepG2 cells - 40 hour (AID 1224870); note: nearly all actives have a fitted effect of over 50% in size
Summary of the method: (§3)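 HepG2 cells (600/well) mixed with RealTime-Glo MT reagent, settled 5 h at 37 C/5% CO2 before compound addition. Nonlytic NanoLuc luminescence from viable-cell prosubstrate reduction read repeatedly during 40 h treatment at 37 C.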

[9] = A CellTox Green Cytotoxicity Assay to monitor cytotoxicity in HEK293 cells - 40 hour (AID 1224871); note: nearly all actives have a fitted effect of over 45% in size
Summary of the method: (§4)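 Each value comes from one timepoint of a single continuous run in which HEK293 cells with CellTox Green were exposed to compound for up to 40 h at 37 C, dye fluorescence rising with cell death.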

[10] = qHTS RealTime-Glo MT Cell Viability Assay in HEK293 cells - 16 hour (AID 1224872)
Summary of the method: as §2

[11] = qHTS RealTime-Glo MT Cell Viability Assay in HepG2 cells - 8 hour (AID 1224873); note: nearly all actives have a fitted effect of over 55% in size
Summary of the method: as §3

[12] = qHTS RealTime-Glo MT Cell Viability Assay in HEK293 cells - 40 hour (AID 1224874); settings: RealTime-Glo luminescence; max response: stronger effect = lower value; note: nearly all actives have a fitted effect of over 50% in size
Summary of the method: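 qHTS format; HEK293 cells with NanoLuc/prosubstrate reagent, 37 C/5% CO2 for 5 h pre-dosing; compounds 23 nL in DMSO; luminescence at each time point reflects viable cells.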

[13] = A CellTox Green Cytotoxicity Assay to monitor cytotoxicity in HEK293 cells - 24 hour (AID 1224875); note: nearly all actives have a fitted effect of over 45% in size
Summary of the method: as §4

[14] = A CellTox Green Cytotoxicity Assay to monitor cytotoxicity in HepG2 cells - 16 hour (AID 1224876); note: nearly all actives have a fitted effect of over 45% in size
Summary of the method: (§5)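 Continuous culture of HepG2 cells with a membrane-impermeant DNA dye; rising fluorescence marks dead cells. Compound exposure lasted up to 40 h at 37 C, with reads every 8 h from 0 h.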

[15] = qHTS RealTime-Glo MT Cell Viability Assay in HepG2 cells - 32 hour (AID 1224877); note: nearly all actives have a fitted effect of over 55% in size
Summary of the method: as §1

[16] = A CellTox Green Cytotoxicity Assay to monitor cytotoxicity in HepG2 cells - 40 hour (AID 1224879); note: nearly all actives have a fitted effect of over 40% in size
Summary of the method: as §5

[17] = A CellTox Green Cytotoxicity Assay to monitor cytotoxicity in HEK293 cells - 0 hour (AID 1224869); note: nearly all actives have a fitted effect of over 50% in size
Summary of the method: as §4

[18] = A CellTox Green Cytotoxicity Assay to monitor cytotoxicity in HepG2 cells - 24 hour (AID 1224878); note: nearly all actives have a fitted effect of over 45% in size
Summary of the method: as §5

[19] = qHTS assay to identify small molecule antagonists of the estrogen related receptor (ERR) signaling pathway from Tox21 library (AID 1224848); note: nearly all actives have a fitted effect of over 50% in size
Summary of the method: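 Luminescent reporter read-out (ONE-Glo) from NTP's ERR cell line after 18 h treatment at 37 C with DMSO-dissolved Tox21 compounds; cells pre-plated 6 h beforehand at 2,000 per well.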

[20] = qHTS assay to identify small molecule agonists of the estrogen related receptor (ERR) signaling pathway from Tox21 library (AID 1224849; calls by dose curve; note: nearly all actives have a fitted effect of over 15% in size); settings: ERR reporter cell line, ONE-Glo luciferase, 18 h; at 92.4 µM (top of the series) unless noted
Summary of the method: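 We plated ERR reporter cells, waited 6 h, added compounds in DMSO by pin tool and incubated them 18 h at 37 C. ONE-Glo was then added and luminescence read after 30 min.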
% is set by controls: 0 for no effect and ±100 for the full control effect.

Sequence of Thyrotropin receptor (Homo sapiens) (P16473 whole entry, looked up): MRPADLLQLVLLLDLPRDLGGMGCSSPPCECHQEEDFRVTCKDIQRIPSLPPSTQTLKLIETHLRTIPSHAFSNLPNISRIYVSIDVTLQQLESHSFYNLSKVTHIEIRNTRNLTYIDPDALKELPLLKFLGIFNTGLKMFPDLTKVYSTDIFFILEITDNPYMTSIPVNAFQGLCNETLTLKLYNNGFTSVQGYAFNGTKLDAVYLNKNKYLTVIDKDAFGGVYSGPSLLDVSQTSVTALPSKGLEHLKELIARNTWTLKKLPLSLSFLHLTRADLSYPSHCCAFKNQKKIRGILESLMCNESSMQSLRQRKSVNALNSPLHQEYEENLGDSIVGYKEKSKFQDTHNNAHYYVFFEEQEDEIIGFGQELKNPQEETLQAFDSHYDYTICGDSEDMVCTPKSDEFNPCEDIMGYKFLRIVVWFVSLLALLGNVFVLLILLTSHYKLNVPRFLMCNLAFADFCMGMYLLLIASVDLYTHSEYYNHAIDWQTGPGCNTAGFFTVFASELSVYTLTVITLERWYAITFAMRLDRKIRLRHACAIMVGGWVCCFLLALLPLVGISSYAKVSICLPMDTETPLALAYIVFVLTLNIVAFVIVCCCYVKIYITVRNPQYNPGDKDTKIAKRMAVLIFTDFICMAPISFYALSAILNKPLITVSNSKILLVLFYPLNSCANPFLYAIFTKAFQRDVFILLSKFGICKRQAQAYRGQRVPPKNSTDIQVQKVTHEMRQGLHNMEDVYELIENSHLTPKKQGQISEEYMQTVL

C/C(=C\C(C)CC(C)CC(C)C)C1CC(=O)OC1=O (centres undefined)
inactive: Potency [1] | Potency [2] | Potency [3] | outcome [4] | Potency [5] | outcome [6] | Potency [7] | Potency [8] | Potency [9] | Potency [10] | outcome [11] | max response [12] -12% | Potency [13] | Potency [14] | Potency [15] | Potency [16]

Cc1cccc(C)c1NC(=O)CN1CCCC1
inactive: Potency [1] | Potency [2] | Potency [3] | outcome [4] | Potency [5] | outcome [6] | Potency [7] | Potency [17] | Potency [9] | Potency [10] | outcome [11] | max response [12] 8.7% | Potency [13] | Potency [14] | Potency [15] | Potency [18] | Potency [16]

CCOC(OCC)OCC
inactive: Potency [1] | Potency [2] | Potency [3] | outcome [4] | outcome [6] | Potency [7] | Potency [8] | Potency [10] | outcome [11] | max response [12] -1.36% | Potency [13] | Potency [14] | Potency [15] | Potency [18] | Potency [16]

O=[N+]([O-])c1ccccc1CCO
inactive: Potency [1] | Potency [2] | Potency [3] | outcome [4] | Potency [5] | Potency [7] | Potency [8] | Potency [9] | Potency [10] | outcome [11] | max response [12] 16.6% | Potency [13] | Potency [14] | Potency [15] | Potency [18] | Potency [16]

Cc1cc(SC2=C(O)C[C@@](CCc3ccc(N)cc3)(C(C)C)OC2=O)c(C(C)(C)C)cc1CO
inactive: Potency [1] | Potency [2] | Potency [3] | outcome [4] | Potency [19] | activity change, positive = activation [20] -7.37% | outcome [6] | Potency [7] | Potency [17] | Potency [8] | Potency [9] | Potency [10] | outcome [11] | max response [12] -1.78% | Potency [13] | Potency [14] | Potency [15] | Potency [18] | Potency [16]

CCCCCC1CCC(=O)O1 (centres undefined)
inactive: Potency [1] | Potency [2] | Potency [3] | outcome [4] | Potency [19] | activity change, positive = activation [20] 4.33% | outcome [6] | Potency [7] | Potency [17] | Potency [8] | Potency [9] | Potency [10] | outcome [11] | max response [12] 24.1% | Potency [13] | Potency [14] | Potency [15] | Potency [18] | Potency [16]

COc1ccc(CN(CCN(C)C)c2ncccn2)cc1
inactive: Potency [1] | Potency [2] | Potency [3] | outcome [4] | Potency [5] | Potency [7] | Potency [17] | Potency [9] | Potency [10] | outcome [11] | max response [12] 4.01% | Potency [13] | Potency [14] | Potency [15] | Potency [18] | Potency [16]

Cc1ccc2c(Cl)cc(Cl)c(O)c2n1
inactive: Potency [1] | Potency [2] | Potency [3] | outcome [4] | outcome [6] | Potency [7] | Potency [17] | Potency [8] | Potency [10] | outcome [11] | max response [12] -5.73% | Potency [13] | Potency [14] | Potency [15] | Potency [18] | Potency [16]
